Not all results are given here.
aSyn 5UTR act – Activators via SNCA 5'UTR binding, MLPCN; alpha-synuclein 5'UTR reporter, activators screen; activity score, % (tested at 7.5 µM), hits read low; hit rate 7.1% among 300,000; in the data active = activity score below about -60%
Each line names hits and unclear results; the compound was inactive in the other large screens.

CN(CCOC(=O)CN1C(=O)c2ccccc2C1=O)C1=NS(=O)(=O)c2ccccc21	aSyn 5UTR act -88.8
Cc1cc(C)n(-c2ccc3cccc(NS(C)(=O)=O)c3n2)n1	none
O=C(N/N=C/c1ccc(Br)cc1)c1ccc(Br)o1	aSyn 5UTR act -206.9
O=C(Nc1ccc(NC(=O)c2cccs2)cn1)c1ccccc1	aSyn 5UTR act -134
Cc1ccc(C(=O)Nc2ccc(CN3CCS(=O)(=O)CC3)cc2)cc1C	aSyn 5UTR act -78
COc1cccc(COc2cc3ccccc3nc2C)c1	aSyn 5UTR act -95.8
Oc1ccc(-c2cn3ccccc3n2)cc1O	aSyn 5UTR act -124
CCC(=O)Nc1nc(-c2ccccc2)ns1	aSyn 5UTR act -211.3
COc1ccc(-c2oc3ccccc3c2C(=O)OCc2ccccc2)cc1	aSyn 5UTR act -101.6
CN(C)/C=N/c1sc2c(c1C#N)CCCC2	aSyn 5UTR act -80
O=c1cc(-c2ccccc2)c2ccc(O)cc2o1	none
COc1cccc(CSc2nc3ccccc3[nH]2)c1	aSyn 5UTR act -144
C=CCN=C1NN=C(c2cc(C)n(CCOC)c2C)CS1	none
Cc1ccc(NC(=S)/C(=C(\[O-])c2ccc(F)cc2)[n+]2ccccc2)cc1	aSyn 5UTR act -90
COCC1CCCN(C(=O)c2ccc3nc(Cc4cccc(Cl)c4)oc3c2)C1 (stereo unspecified)	aSyn 5UTR act -77.2
c1ccc(CSc2ccc(-c3cccs3)nn2)nc1	aSyn 5UTR act -102
CC1C/C(=C/c2ccccn2)C(=O)/C(=C/c2ccccn2)C1 (stereo unspecified)	none
O=C(NCCCc1ccccc1)c1ccccc1O	aSyn 5UTR act -139.9
CCN(CC)c1ccc2cc(-c3nc4ccccc4n3C)c(=O)oc2c1	aSyn 5UTR act -226
Cc1ccc2nc(-c3cccnc3)oc2c1	aSyn 5UTR act -80
Clc1ccc(-c2nnc(N3CCOCC3)o2)cc1	aSyn 5UTR act -71
Cc1sc(NC(=O)c2ccccc2)c(C#N)c1-c1ccccc1	aSyn 5UTR act -141.3
COc1ccc(C(CC(=O)c2ccc(O)cc2)S(=O)(=O)c2ccc(C)cc2)cc1 (stereo unspecified)	aSyn 5UTR act -250
CN(C)c1ccc(/C=N/NC(=O)c2ccn(C)n2)cc1	aSyn 5UTR act -115
COc1c(C(=O)Nc2nnc(C3CC3)s2)csc1Cl	aSyn 5UTR act -97.4
Cc1ccccc1NC(=O)c1ccc2c(c1)N(C)CCS2	aSyn 5UTR act -103.4
COc1ccc(NC(=O)Nc2nc3ccccc3s2)cc1	aSyn 5UTR act -150
c1ccc(CCNc2nc(-c3cccnc3)cs2)cc1	aSyn 5UTR act -129.3
N/C(=N\OC(=O)c1ccc(Cl)cc1)c1ccn[nH]1	aSyn 5UTR act -76.8
O=C(Nc1ccc2c(c1)CCC2)C1CCCN(c2ncccn2)C1 (stereo unspecified)	aSyn 5UTR act -156.8
CC(=O)C1=C(O)C(=O)N(c2ccc(Br)cn2)C1c1ccc(Br)cc1 (stereo unspecified)	aSyn 5UTR act -101
CCN(CC)C(=O)c1sc(NC(=O)c2ccc3c(c2)OCO3)c(C(N)=O)c1C	aSyn 5UTR act -105
C=CCSc1cc(C)nc2c(-c3ccccc3)cnn12	aSyn 5UTR act -74
COC(=O)c1ccc(NC(=O)c2ccc(C)cc2)o1	aSyn 5UTR act -75
O=C(CSc1ccccc1)Nc1ccc(N2CCOCC2)cc1	aSyn 5UTR act -116.1
CCOC(=O)c1ccc(N/C=C2\CCCCC2=O)cc1	aSyn 5UTR act -127
CSc1cccc(NC(=O)c2ccccn2)c1	aSyn 5UTR act -103
CCN(CC)C(=O)c1cc(-c2ccc3c(c2)OCO3)on1	aSyn 5UTR act -132
CCc1ccc2nc(/N=C(\N)NC(=O)c3ccccc3)nc(C)c2c1	aSyn 5UTR act -120.2
CCN(CC(=O)NCc1ccc(F)cc1)C(=O)/C=C/c1ccc(S(=O)(=O)N(CC)CC)cc1	aSyn 5UTR act -79
COc1cccc(-c2nnc(N(C)C(=O)C3CCOC3)s2)c1 (stereo unspecified)	aSyn 5UTR act -71.1
CC(C)(C)n1ncc2c(=O)n(CC(=O)NC3CCCCC3)cnc21	aSyn 5UTR act -108
Cc1cc(C(=O)COC(=O)c2ccc(Br)o2)c(C)n1C	aSyn 5UTR act -112
COc1ccc(C2=NN(C(N)=S)C(c3ccco3)C2)cc1 (stereo unspecified)	aSyn 5UTR act -86.5
O=C(Nc1ccc2c(c1)oc1ccccc12)C1CC1	aSyn 5UTR act -138.3
COC(=O)c1ccc(CSC2=NCCS2)cc1	aSyn 5UTR act -83
Cc1[nH]c2ccccc2c1/C=N/Nc1ccccn1	aSyn 5UTR act -100
NC(=O)CCCn1c(C(=O)c2cc(Cl)c(N)c(Cl)c2)c2ccc([N+](=O)[O-])cc2[n+]1[O-]	none
Cc1ccc(-n2c(C)cc(C(=O)COc3cccnc3[N+](=O)[O-])c2C)cc1	none
O=C(NN=C1CCCCCC1)c1c[nH]c2ccccc12	aSyn 5UTR act -77
CC1(C)C=Cc2cc3ccc(=O)oc3cc2O1	aSyn 5UTR act -111
O=C1c2ccccc2-c2c1nc1c([n+]2[O-])CCCC1	aSyn 5UTR act -97
COc1ccccc1C(=O)Nc1nnc(-c2ccco2)s1	aSyn 5UTR act -168
Cc1ccnc(NC(=O)c2ccccc2NC(=O)c2ccc(Cl)cc2Cl)c1	none
COc1cccc(OCc2cc(C(=O)NCc3ccc4c(c3)OCO4)no2)c1	aSyn 5UTR act -71
COC(=O)c1ccc(CN2C(=O)NC3(CCC(C)CC3)C2=O)cc1 (stereo unspecified)	aSyn 5UTR act -70
COC(=O)CCC(=O)c1oc2ccc(Br)cc2c1N	aSyn 5UTR act -82.7
NC1=NC2=C(CCCC2)C2(CCCCC2)S1	none
Cc1cccc(NC(=O)c2cc(-c3cc(Cl)ccc3O)n[nH]2)c1	aSyn 5UTR act -224
Cc1ccc(NC(=O)CCC(=O)c2cccs2)c(O)c1	aSyn 5UTR act -79.8
Cc1nc2ccccc2cc1OCc1ccc(Cl)cc1	aSyn 5UTR act -72.1
Cc1ccnc(NC(=O)/C=C/c2ccccc2[N+](=O)[O-])c1	aSyn 5UTR act -118.2
O=C(Nc1nc(-c2cc(F)ccc2F)cs1)C1=COCCO1	aSyn 5UTR act -63
O=[N+]([O-])/C=C/c1cn(Cc2ccc(Cl)cc2)c2ccccc12	none
COc1ccc2c(=O)c3c(=O)n(-c4ccccc4)c(-c4ccco4)nc3oc2c1	aSyn 5UTR act -95.6
CC(=O)c1ccc(NC(=O)CSc2nc(=O)cc(N)n2-c2ccccc2)cc1	aSyn 5UTR act -142.5
COc1ccc(OC)c(-c2cc(C(=O)Nc3c(C)nn(Cc4ccccc4C)c3C)no2)c1	none
CCOC(=O)c1ccc(Nc2ncnc3nc[nH]c23)cc1	aSyn 5UTR act -73
CN(C)c1ccc(P(=O)(Nc2ccccc2)N2CCOCC2)c(NC(=O)c2cccs2)c1 (stereo unspecified)	aSyn 5UTR act -99.9
O=C(Nc1cccc(Cl)c1)c1ccc(OC(=S)N2CCOCC2)cc1	aSyn 5UTR act -182.4
CC(=O)Nc1ccc(NC(=O)CSc2ccc(-c3ccc4c(c3)OCO4)nn2)cc1	aSyn 5UTR act -66
CC(C)c1ccc2nc(N)sc2c1	aSyn 5UTR act -107
CCn1ncc(Br)c1C(=O)Nc1ccc2c(c1)OCCO2	aSyn 5UTR act -93.6
Cc1ccc(NC(=O)c2ccc3nc[nH]c3c2)nc1	aSyn 5UTR act -96
O=C(Nc1cccc(F)c1)N1CC=C(c2ccc(Cl)cc2)CC1	aSyn 5UTR act -110
O=C(Cc1ccccc1)Nc1ccc(NC(=O)c2ccccc2)nc1	aSyn 5UTR act -184

Screening results from PubChem BioAssay.
